According to ChEMBL document CHEMBL3988442, “University of Dundee, Small-Polar-MMV Screening Library” (2021):
The whole screen tested about 48,000 compounds, of which about 13,000 (27%) showed an effect of 50% or more. Some of the results follow.

test system: Wolbachia pipientis; assay: Anti-Wolbachia Cell-Based Screen; type: functional; design: scale not given: in the data most compounds retested in dose-response had high values; settings: 5 µM

| Compound | Percent Effect [%] |
| --- | --- |
| O=C(C1CCCOC1)N1CCCc2ccccc21 (stereo not given) | -6.498 |
| Cc1noc(C(C)C)c1C(=O)NCC1CCN(c2ccccc2)C1 (stereo not given) | -7.701 |
| Cc1nnc(-c2cccc(N3CCC(NC4CCSC4)CC3)c2)s1 (stereo not given) | -9.983 |
| O=C(C[S+]([O-])Cc1ccccc1F)N1CCc2sccc2C1 (stereo not given) | 15.13 |
| COc1ccc(Cl)cc1C(=O)N1C[C@H](C(C)C)[C@@H](N)C1 | 105.5 |
| CC(C)N1CCC(c2nccnc2Nc2cnccn2)CC1 | 128.3 |
| CCOC1CCCN(C(=O)c2[nH]nc(C)c2Br)C1 (stereo not given) | 6.367 |
| CCCc1cnc(C)nc1N1CCC2(CCCO2)CC1 | -4.323 |
| CSCCC(C)(O)CNC(=O)c1ccsc1 (stereo not given) | -0.07665 |
| COc1cnc(CN2CCN(CC(C)C)C(=O)C2C)cc1O (stereo not given) | -7.655 |
| CN(Cc1ccccc1)C1(C(=O)NCC(N)=O)Cc2ccccc2C1 | -1.712 |
| COc1cccc(OC2CN(C(=O)c3ccnc(OC)c3)C2)c1 | 6.103 |
| Cc1ccc(CN2CCN(Cc3ccncc3)[C@@H]3CS(=O)(=O)C[C@@H]32)cc1 | 9.085 |
| COCCOc1ccc(NC(=O)N(CCO)C2CC2)cn1 | -3.493 |
| CN(Cc1cccc(C(F)(F)F)c1)Cc1nc(-c2cnccn2)no1 | -14.23 |
| CC(=O)N1CCS(=O)(=O)[C@@H]2CCN(CC(C)C)CC[C@@H]21.O=C(O)C(F)(F)F | -6.859 |
| COCCN(Cc1ccco1)Cc1nc(-c2ccsc2)no1 | 17.38 |
| Cc1ccc(-c2ncc(C(=O)NCCNC(=O)C(C)C)s2)c(C)c1 | -1.458 |
| Cn1c2ncccc2c(=O)n1CC(=O)Nc1ccc(F)c(F)c1 | 107.1 |
| O=C(CCc1ccccn1)NC1CCN(c2cccc(Cl)c2)C1 (stereo not given) | 3.633 |
| CC1(C)CN(C(=O)CCc2nc(-c3ccncc3)no2)CCO1 | 17.48 |
| Cc1cc(C(=O)N2C[C@@H](C(=O)O)[C@H](C(C)C)C2)cs1 | 38.77 |
| CO[C@H]1COCCN(C(=O)c2ccno2)C1 | -14.2 |

| Compound | Percent Effect [%] |
| --- | --- |
| CSc1ccccc1CN1CCn2nc(CNC(C)=O)cc2C1 | -10.31 |
| Cn1cc(C2CC(=O)NC23CCN(Cc2cccc(F)c2)CC3)cn1.O=C(O)C(F)(F)F (stereo not given) | 101.2 |
| CC(=O)N1CCC(NC(=O)c2ccccc2-n2cnnn2)CC1 | 3.237 |
| CCCc1nc(C)cc(NCc2ccc(S(N)(=O)=O)cc2)n1 | 98.3 |
| O=C(O)C(F)(F)F.O=C(c1ccc[nH]1)N1CC[C@@H](OCC2CC2)[C@@H]1Cc1cccnc1 | 9.663 |
| O=C1N[C@@H]2CCN(C(=O)C3CCCC3)[C@@H]2C(=O)N1c1ccc(F)cc1 | -1.999 |
| Cc1occc1C(=O)N1CCc2c(CNS(C)(=O)=O)cncc2C1.Cl | 99.94 |
| O=C(NCC1CC1)c1cc(C2CC2)nc2onc(C3CCCNC3)c12 (stereo not given) | 103.5 |
| CSCCC(=O)N1CCc2c(ncnc2N2CCOCC2)C1 | -13.57 |
| COC(=O)[C@H]1CN(C(=O)NC(C)C)CCN1C(=O)CSC | 4.68 |
| Cc1ccc2c(c1)CN(CC(=O)NCCc1ccc(F)cc1)CC(C)O2 (stereo not given) | 6.694 |
| Cc1ccc(NC2CCN(C(=O)c3ccco3)CC2)nn1 | 66.81 |
| Cc1nn(C)c(Cl)c1C1CCCN1C(=O)c1ccc[nH]1 (stereo not given) | 99.71 |
| COCC(=O)N[C@@H]1CN(Cc2c[nH]nc2-c2cccs2)C[C@H]1O | 113.8 |
| O=C(c1ccnnc1)N1C[C@@H]2CN(c3ncccn3)C[C@@H]2C1 | 15.26 |
| CNC(=O)c1cccc(CCNC2CCSc3ccccc32)c1 (stereo not given) | -5.556 |
| COc1ccc2c(c1)CC(NCc1cccc(NC(C)=O)c1)CC2 (stereo not given) | 5.004 |
| Cl.NCC(=O)N1CCCC1c1n[nH]cc1-c1ccccc1F (stereo not given) | 132.3 |
| CNc1cc(C)nc(C2CN(Cc3cc[nH]n3)CCO2)c1 (stereo not given) | -11.69 |
| CN(Cc1cccc(C#N)c1)S(=O)(=O)N1CCOCC1 | 12.93 |
| Cc1nc(N2CCOCC2)nc(C)c1NS(=O)(=O)c1ccccc1 | 4.303 |
| CCc1nnsc1C(=O)N(C)Cc1ccc(C)o1 | 0.8104 |
